According to the supplement of paper PMC6555819:

What was measured:
Assay in all cases: PBM binding z-score (relative to random genomic background probes); higher = stronger binding; sequences stand for … in GC…GCGATTGACAGCGTAGAATGAAGG
[1] = test system: PPARg:RXRa DBDmut IVT, anti-RXR (DBD mutation: RXRa K156A/R161A, NR concentration 270 nM, RXRa partner concentration 90 nM)
Outline: (§1)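 Each nuclear receptor dimer, without ligand, was incubated for 1 h on custom Agilent 4×180K protein-binding microarrays. Binding was detected with antibodies against each partner (one per run), and scanned fluorescence was regression-normalized. The binding z-scores are referenced to random human genomic background probes.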

[2] = test system: PPARg:RXRa IVT, anti-PPARg (NR concentration 270 nM, RXRa partner concentration 90 nM)
Outline: as §1

[3] = test system: PPARg DBDmut:RXRa IVT, anti-PPARg (DBD mutation: PPARg1 K132A/R137A, NR concentration 270 nM, RXRa partner concentration 90 nM)
Outline: as §1

[4] = test system: PPARg DBDmut IVT, anti-PPARg (DBD mutation: PPARg1 K132A/R137A, NR concentration 270 nM)
Outline: as §1

[5] = test system: PPARg homodimer (NR concentration 180 nM)
Outline: as §1

[6] = test system: PXR:RXRa (NR concentration 270 nM, RXRa partner concentration 90 nM)
Outline: as §1

[7] = test system: PXR homodimer (NR concentration 270 nM)
Outline: as §1

[8] = test system: RARa:RXR (NR concentration 270 nM, RXRa partner concentration 90 nM)
Outline: as §1

[9] = test system: RARa homodimer (NR concentration 270 nM)
Outline: as §1

[10] = test system: RARb:RXRa (NR concentration 270 nM, RXRa partner concentration 90 nM)
Outline: as §1

Sequence | PBM binding z-score [1] | PBM binding z-score [2] | PBM binding z-score [3] | PBM binding z-score [4] | PBM binding z-score [5] | PBM binding z-score [6] | PBM binding z-score [7] | PBM binding z-score [8] | PBM binding z-score [9] | PBM binding z-score [10]
ACTAGCAGGGCAAGTTTGGGTCACTCAAACAAAG | 2.04 | 1.96 | -0.127 | -0.121 | 0.449 | 1.13 | -0.488 | 2.07 | -0.817 | 2.43
CGTCCAAGGTCAATGCTTGGTCAGTGAAAGCATT | 2.65 | 3.19 | -0.682 | -0.881 | 3.32 | 3.86 | 0.527 | 4.45 | 0.0669 | 5.03
TAGCCTAGGTCATTCGGCCAGTATAGTACGCATC | 1.85 | 2.83 | -0.386 | -0.398 | 0.361 | 1.39 | -0.455 | 2 | -0.658 | 3.6
CCTACTGGGCCACGAAGGGTCATTGATTCAGTGA | 4.42 | 5.28 | -0.0977 | -1.2 | 1.51 | 3.23 | 0.0111 | 3.46 | 0.673 | 2.82
CCTGCTAGGTCAATTGTCAGCTAAAGCAGCTCGC | 4.15 | 3.14 | -0.356 | -0.703 | 0.436 | 0.762 | -0.49 | 1.34 | -0.799 | 3.53
CCTACTGGGCCATAGGTCATTGATTCCAATGCTC | 3.69 | 5.78 | -0.202 | 0.625 | 2 | 2.1 | 0.286 | 2.7 | -0.287 | 2.34
CTTACTGGGCCAAGGTCATTGATCAGTCAAAGCA | 6.43 | 6.49 | 1.83 | 1.71 | 2.67 | 3.89 | 1.48 | 4.38 | 0.236 | 3.38
GCTCGGAGGACAAGGTCAGATCTTTGTCCGTAGA | -0.309 | 0.755 | -0.782 | -0.686 | 0.86 | 1.87 | -0.322 | 2.22 | -0.579 | 3.52
GCTGCTAGGTCAGGTTGGCCAGCTAACGGGTACG | 2.74 | 2.24 | -0.719 | -0.956 | 0.0382 | -0.079 | -0.624 | 0.336 | -0.755 | 3.1
CCAGACAGGTAAGAAGGTAACTCAGCCTCGATTA | 0.139 | -0.122 | -0.475 | -0.368 | 0.961 | 0.129 | 0.112 | 0.274 | 0.51 | 0.0631
TAGCCTAGGTCATTCAGGGTCCAGTATAGAAAGC | 1.57 | 2.74 | 0.533 | 0.0908 | 1.38 | 3.27 | 0.324 | 2.84 | -0.0201 | 3.77
TCTGCTACGTCAACGATGGTCAGCTAATCTGCTA | 0.824 | -0.0517 | -0.273 | 0.303 | -1.54 | -0.555 | -0.856 | -0.492 | -1.62 | -0.0266
CCTTACGAGTCACTCCAGGTTATAGCATCGGAGT | 0.574 | 0.424 | 0.623 | 0.364 | 1.41 | 1.2 | 1.12 | 0.999 | 1.56 | 0.664
TAGGCTAGGTCAGATCGGGCCAGTATACGCTATA | 0.883 | 1.39 | -0.0594 | -0.524 | 0.195 | 1.54 | -0.57 | 1.55 | -0.477 | 3.3
TCATATAGGTAGAAGGTGAAAGTCGGTGTGGTAA | 3.5 | 2.69 | 1.46 | 0.808 | 1.59 | 0.746 | 0.482 | 1.17 | 1.42 | 1.08
CCTAGCAGGCCAGGGTCGCTCAAGCATTTCGCTT | -0.39 | -0.535 | -1.87 | -2.27 | -0.112 | 1.78 | -0.439 | 1.84 | -0.399 | 0.562
ACTTACGGGTCAATGAGGTTATAGCACGCGTATA | 3.32 | 3.66 | 1.87 | 1.58 | 1.79 | 4.89 | 2.68 | 4.53 | 1.1 | 3.86
ATATGTAGGTTATCAGGTCATTCAGTTTGCGCAT | 7.41 | 7.44 | 1.79 | 2.79 | 2.91 | 3.44 | 9.35 | 3.2 | 2.11 | 2.86
ACAGACAGGTGAGTGAAGGTAACCCAGCTGGACG | 0.473 | 0.884 | 0.557 | -0.411 | 0.0822 | -0.299 | -0.316 | 0.365 | -0.386 | 0.623

Sequence | PBM binding z-score [1] | PBM binding z-score [2] | PBM binding z-score [3] | PBM binding z-score [4] | PBM binding z-score [5] | PBM binding z-score [6] | PBM binding z-score [7] | PBM binding z-score [8] | PBM binding z-score [9] | PBM binding z-score [10]
CATACTAGGTCACGAAAGGTCAAAGTCGAATGAC | 7.83 | 8.34 | 2.56 | 1.91 | 3.01 | 7.08 | 3.85 | 7.57 | 4.19 | 5.65
ATATGTAGGTTATCGGGTCATTCTGTTTGCGCAT | 7.83 | 7.65 | 3.52 | 2.76 | 2.77 | 3.48 | 1.54 | 3.91 | 1.87 | 2.57
AATACAGGGTCAATAGGCCAGAGTAGGTACGAAT | 2.44 | 4.21 | 1.55 | 0.759 | 2.2 | 2.69 | 0.585 | 3.85 | 0.911 | 4.17
CACACTAGGTCAAGGTCAAAGTCGGTTTGTGCCA | 7.8 | 8.02 | 6.91 | 5.72 | 7.79 | 5.54 | 4.08 | 5.87 | 3.51 | 5.03
CTCGAAAGGTCGTGTTCAGGTGAGTATACCAAAC | 0.51 | 1.95 | 0.275 | 1.56 | 1.51 | 3.14 | 0.411 | 3.85 | 0.304 | 3.78
CGAACGAGGGCATGAGTTGATGGCAAATGCCGAT | 3.03 | 2.23 | -0.341 | -0.685 | -0.031 | 0.243 | -0.209 | 0.201 | -1.03 | 1.99
TCTTGTAGATCAACAGGAGGTTAAGAATGATCGA | 1.72 | 0.852 | 0.795 | 0.577 | 0.581 | 0.825 | 0.00794 | 0.975 | 0.614 | 0.678
CCTAGCAGGCCAAACTGGGTCACTCAAGGCTTGA | 4.11 | 4.34 | -0.371 | -1.09 | 0.924 | 1.05 | -0.482 | 1.77 | -0.26 | 1.61
CCAGACAGGCGAGAAGGTAACTCAGCCTCGATTA | -0.678 | -0.816 | -0.981 | -2.1 | -0.649 | -1.02 | -0.455 | -0.88 | -0.498 | -0.619
TAGCCTAGGTCTTGCGGGCCAGTATAGTGTCGGC | -0.581 | -0.0643 | -0.303 | -0.84 | -1.39 | -1.05 | -1.29 | -0.863 | -1.17 | -0.327
CGTCCAAGGTCAGCAGGTCAGTGATAGCGACGTG | 3.28 | 3.76 | -0.113 | -0.161 | 2.53 | 3.41 | 0.512 | 4.49 | 1.26 | 5.45
TCTCGGAGGACTCGAAAGGTCAGAGCTCGACATC | 1.26 | 0.952 | -0.254 | -0.419 | 1.63 | 3.16 | 0.0023 | 3.76 | -0.0102 | 3.62
GCTGCTTGGTCAACTGATGGTCAGCTAAAGCTCG | 0.408 | 0.0173 | -0.74 | -1.06 | -0.674 | -0.491 | -0.859 | -0.138 | -0.784 | 1.24
TCTTGTAGCTCAACAGGAGGTTAAGAAAGATCGA | 0.679 | -0.415 | 0.889 | 0.0315 | -0.822 | 0.474 | -0.26 | 0.724 | -0.715 | -0.0252
CCAGACAGGTCAGAAGGTAACTCAGCCTCGATTA | 1.41 | 1.15 | -0.393 | -1.03 | 2.19 | 1.21 | 0.153 | 2.1 | 0.911 | 3.49
CTCGAAAGGTCGGTTGAGGTGGGTATACGGATAA | -0.182 | 0.818 | -0.122 | -0.109 | 1.13 | 2.08 | 0.36 | 1.53 | 0.507 | 2.99
ATCGAAAGGTCGACGAGGTGATTATACACCGTTT | 0.604 | 1.86 | 1.29 | 0.577 | 1.31 | 3.32 | 1.07 | 3.76 | 0.346 | 3.78
CAAACTTGGTCACAGAGGTCAAAGTCCGTGCGTA | 2.87 | 4.58 | 0.599 | 0.268 | 3.66 | 6.07 | 3.89 | 6.64 | 1.42 | 4.34
